A selection: hits, their analogues and other compounds. The true share with any hit is near 5.8%.
Gal4-VP16 FLuc: counter-screen for ROR gamma inhibitors: Gal4-VP16 reporter | Drosophila S2 Gal4-VP16 UAS-luciferase, luminescence, 20 h | Potency, µM (series often up to 53.6 µM), for inactives: at the highest dose activity, negative = inhibition, most hits filed as inhibitors | 3.5% of 310,000 active;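 also: Gal4-VP16 expression switched on by copper sulfate through the metallothionein promoter; potency is read from the fitted curve at half-maximal effect; % is scaled to controls: 0 for no effect and ±100 for the full control effect; nearly all actives have a fitted effect of over 50% in size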
TRPV1 agonist: human TRPV1 agonism; Q8NER1; TRPV1-expressing cells, Fluo-8 calcium influx, agonist mode; activation, % at 8.33 µM; 0.19% of 320,000 active; AID 540275; in the data active = activation above about 80%; inconclusive = between about 30% and that limit; also: 0% is about no effect
Target sequence (Q8NER1 whole entry, looked up): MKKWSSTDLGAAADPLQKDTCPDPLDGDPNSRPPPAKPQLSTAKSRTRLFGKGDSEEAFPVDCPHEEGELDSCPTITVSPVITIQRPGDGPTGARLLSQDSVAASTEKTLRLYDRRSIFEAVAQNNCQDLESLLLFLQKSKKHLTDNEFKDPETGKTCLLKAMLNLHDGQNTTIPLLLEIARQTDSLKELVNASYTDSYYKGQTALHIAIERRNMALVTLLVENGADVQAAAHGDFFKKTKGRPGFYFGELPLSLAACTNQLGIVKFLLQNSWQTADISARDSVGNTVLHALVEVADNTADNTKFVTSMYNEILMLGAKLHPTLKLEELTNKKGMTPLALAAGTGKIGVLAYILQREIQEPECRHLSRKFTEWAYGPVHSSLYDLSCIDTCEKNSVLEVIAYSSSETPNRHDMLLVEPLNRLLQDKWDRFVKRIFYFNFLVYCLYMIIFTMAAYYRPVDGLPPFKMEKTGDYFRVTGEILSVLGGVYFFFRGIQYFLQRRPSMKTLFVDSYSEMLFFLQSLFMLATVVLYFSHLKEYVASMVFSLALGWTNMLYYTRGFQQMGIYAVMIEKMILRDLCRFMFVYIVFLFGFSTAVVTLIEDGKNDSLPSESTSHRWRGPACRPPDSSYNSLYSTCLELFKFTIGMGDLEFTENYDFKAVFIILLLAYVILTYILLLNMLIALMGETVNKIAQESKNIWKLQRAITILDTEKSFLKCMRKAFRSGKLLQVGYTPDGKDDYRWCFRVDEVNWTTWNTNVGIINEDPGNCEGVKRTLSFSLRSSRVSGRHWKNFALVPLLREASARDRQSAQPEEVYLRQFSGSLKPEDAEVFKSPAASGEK
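Fluo-8 calcium influx in TRPV1-expressing cells, kinetic read (ex 480/em 520 nm). Compound added and read 3 min for agonist activity, followed by capsaicin at EC20 final and 2 min further read for enhancement.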
uPA generation: cell surface uPA generation inhibition. cell surface uPA generation assay, qHTS. Potency, µM (titrated, usually from 38.3 µM), for the others: at the top dose activity change, negative = inhibition, actives largely listed as inhibitors. 0.31% of 330,000 active. AID 540303; active = well fitted inhibition curve with a large enough effect; inconclusive = small, poorly fitted or top-dose-only effect; inactive = no such curve, though single readings can be large or run the other way; tested in mouse RAW 264.7 cells; also: potency is read from the fitted curve at half-maximal effect; % is scaled to controls: 0 for no effect and ±100 for the full control effect; nearly all actives have a fitted effect of over 55% in size
TRPV1 potentiator: enhances activation of the human vanilloid receptor TRPV1; Q8NER1; TRPV1-expressing cells, Fluo-8 calcium influx, capsaicin EC20 potentiation; potentiation, % at 8.33 µM; 0.02% of 320,000 active; AID 540277; in the data active = potentiation above about 80%; inconclusive = between about 30% and that limit; also: 0% is about no effect
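TRPV1-expressing cells were cultured overnight at 35.5C and loaded with Fluo-8 calcium dye for 40 to 90 min at room temperature. After a 10 s baseline, compound was added and calcium influx was read kinetically for 3 min (ex 480/em 520 nm).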
RORgamma inh: inhibitors of mouse ROR gamma transcriptional activity; 5.4% of 310,000 active; Drosophila S2 Gal4-RORgamma UAS-luciferase reporter, 20 h; P51450; Potency, µM (series often up to 53.6 µM), without a hit: at the top dose activity change, negative = inhibition, most hits filed as inhibitors; AID 2551; also: potency is read from the fitted curve at half-maximal effect; % is scaled to controls: 0 for no effect and ±100 for the full control effect; nearly all actives have a fitted effect of over 60% in size
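Using a luciferase readout, inhibitors were identified by reduced reporter activity in Drosophila cells coexpressing a copper-inducible Gal4–ROR gamma fusion and UAS-driven Photinus luciferase, incubated 20 hr after 700 uM copper sulfate.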
The depositor's hits bear a star; ! = not confirmed by another sample; [ ] = another dose, or the depositor's remark. Unless noted, calls follow the shape of the dose curve; as a rule, active = well fitted curve in the direction sought with a large enough effect; inconclusive = small, poorly fitted or top-dose-only effect, or another doubt; inactive = no such curve, though single readings can be large; an effect the other way counts as inactive or inconclusive.

What do the screens show for `COc1ccc2ccccc2c1/C=N/NC(=O)c1ccccc1F`?
Gal4-VP16 FLuc: -1%; TRPV1 agonist: 16; uPA generation: 1%; TRPV1 potentiator: -15; RORgamma inh: -25%

How did CCN1C(=O)c2cccc3c(N)ccc(c23)C1=O do in these assays?
Gal4-VP16 FLuc: -9%; TRPV1 agonist: 198*; uPA generation: -9%; TRPV1 potentiator: 6; RORgamma inh: 12%

Results for Cc1cc(C(=O)NNC(=O)C(CCC(N)=O)NS(=O)(=O)c2ccc(Cl)cc2)c(C)o1 (stereo not drawn) ?
uPA generation: 1%

What do the screens show for `CCOc1cc(C(=O)Nc2cc(C)ccc2OC)ccc1OCC(=O)N1CCCCC1`?
Gal4-VP16 FLuc: -2%; TRPV1 agonist: 2; uPA generation: 8%; TRPV1 potentiator: -18; RORgamma inh: 37%

Results for Cc1cccc(NNC(=S)Nc2c(C)cccc2C)c1 ?
Gal4-VP16 FLuc: 3.2µM*; TRPV1 agonist: 12; uPA generation: 4%; TRPV1 potentiator: -5; RORgamma inh: 4µM*

Results for O=C(CC(NC(=O)c1ccccc1)c1ccccc1)Nc1cccc2ccccc12 (stereo not drawn) ?
Gal4-VP16 FLuc: 19%; TRPV1 agonist: -3; uPA generation: -4%; TRPV1 potentiator: 9; RORgamma inh: 1%

What do the screens show for `CCOc1ccc2nc(NC(=O)CSc3ccc(Cl)cc3)sc2c1`?
Gal4-VP16 FLuc: inconclusive; TRPV1 agonist: 4; uPA generation: 3%; TRPV1 potentiator: 3; RORgamma inh: 11µM*

Results for CC12CC3(C)CC(C)(C1)CC(C(=O)NC(=S)N1CCOCC1)(C2)C3 ?
Gal4-VP16 FLuc: inconclusive; TRPV1 agonist: 22; uPA generation: 4%; TRPV1 potentiator: -33; RORgamma inh: 0.89µM*

What do the screens show for `Cc1c(Cl)cccc1NC(=S)NN`?
Gal4-VP16 FLuc: 10µM*; TRPV1 agonist: 3; uPA generation: 2%; TRPV1 potentiator: -1; RORgamma inh: 3.5µM*

Results for Cc1nc2ccc(NS(=O)(=O)c3ccc(F)c(C)c3)cc2[nH]1 ?
Gal4-VP16 FLuc: 7.1µM*; TRPV1 agonist: 5; uPA generation: inconclusive; TRPV1 potentiator: -7; RORgamma inh: inconclusive

How did CC1CC2C3CC(F)C4=CC(=O)C=C[C@@]4(C)[C@@]3(F)C(O)C[C@]2(C)[C@]1(O)C(=O)COC(=O)C(C)(C)C (stereo partly drawn) do in these assays?
Gal4-VP16 FLuc: -7%; RORgamma inh: 38%

How did Cc1cnc(NC(=O)c2cc3c(C)nn(Cc4ccccc4Cl)c3s2)s1 do in these assays?
Gal4-VP16 FLuc: 4.5µM*; TRPV1 agonist: 2; uPA generation: -2%; TRPV1 potentiator: 2; RORgamma inh: 3.5µM*

How did CC(=O)c1cccc(NC(=S)NC(=O)c2ccccc2C)c1 do in these assays?
Gal4-VP16 FLuc: -12%; TRPV1 agonist: 2; uPA generation: 1%; TRPV1 potentiator: 2; RORgamma inh: -1%

What do the screens show for `Cc1ccc(C(=O)Nc2ccc3cn[nH]c3c2)cc1S(=O)(=O)N1CCOCC1`?
Gal4-VP16 FLuc: -4%; TRPV1 agonist: 92*; uPA generation: 2%; TRPV1 potentiator: 11; RORgamma inh: inconclusive

Results for Cc1cc([N+](=O)[O-])nn1CCCC(=O)NC(C)c1ccccc1 (stereo not drawn) ?
Gal4-VP16 FLuc: -44%; TRPV1 agonist: -5; uPA generation: -11%; TRPV1 potentiator: 8; RORgamma inh: 42%[10 µM]

Results for COC(=O)N/N=C/c1cc(Cl)cc(Cl)c1OCc1ccccc1 ?
Gal4-VP16 FLuc: -14%; TRPV1 agonist: 25; uPA generation: 7%; TRPV1 potentiator: -17; RORgamma inh: -11%

How did CC1CCCCC1NC(=O)CCCCn1c(=O)[nH]c2ccsc2c1=O (stereo not drawn) do in these assays?
Gal4-VP16 FLuc: 1%; TRPV1 agonist: 0; uPA generation: 5%; TRPV1 potentiator: -3; RORgamma inh: -14%

What do the screens show for `O=C(NC1CC1)C1CCN(C2CCN(C(=O)Cc3ccc4c(c3)OCO4)CC2)CC1`?
Gal4-VP16 FLuc: -16%; TRPV1 agonist: 13; uPA generation: 2%; TRPV1 potentiator: -17; RORgamma inh: 10µM*

How did CCCCn1c(-c2sccc2C)n[nH]c1=S do in these assays?
Gal4-VP16 FLuc: 11µM*; TRPV1 agonist: -2; uPA generation: 0%; TRPV1 potentiator: 11; RORgamma inh: 5µM*

Results for CCOC(=O)c1cc2c(nc1N)CC(C)(C)OC2 ?
Gal4-VP16 FLuc: 23%; TRPV1 agonist: 2; uPA generation: -1%; TRPV1 potentiator: 1; RORgamma inh: inconclusive

What do the screens show for `COc1ccc(C=NNC(=S)Nc2ccc(F)cc2)cc1OC`?
uPA generation: -4%

Results for FC(F)(F)c1cc(CCN2C(=S)NC[C@@H]2CC2CCCCC2)cc(C(F)(F)F)c1 ?
Gal4-VP16 FLuc: 6.3µM*; TRPV1 agonist: 3; uPA generation: 5%; TRPV1 potentiator: 30; RORgamma inh: 2.2µM*

What do the screens show for `COc1ccc(/C=C2\Oc3ccccc3C2=O)cc1`?
uPA generation: 7.1µM*

How did COc1ccc(-c2cc(C(F)(F)F)nc(SCC(=O)N3CCOCC3)n2)cc1OC do in these assays?
Gal4-VP16 FLuc: -18%; TRPV1 agonist: 6; uPA generation: -7%; TRPV1 potentiator: 13; RORgamma inh: inconclusive

Results for O=[N+]([O-])c1ccc2c(c1)S(=O)(=O)C=C2 ?
Gal4-VP16 FLuc: inconclusive; RORgamma inh: 0.63µM*

How did O=c1c2cc(N3CCOCC3)ccc2[nH]c(=S)n1Cc1ccccn1 do in these assays?
Gal4-VP16 FLuc: inconclusive; TRPV1 agonist: 7; uPA generation: -3%; TRPV1 potentiator: 0; RORgamma inh: 7.9µM*

Results for Cc1ccc(-c2nnnn2C2C/C(=N\NC(N)=S)C3OCC2O3)cc1 (stereo not drawn) ?
Gal4-VP16 FLuc: inconclusive; TRPV1 agonist: 4; uPA generation: -4%; TRPV1 potentiator: -12; RORgamma inh: 10µM*

What do the screens show for `CC1(C)CO[C@H](CC(=O)O)CN1`?
Gal4-VP16 FLuc: -3%; RORgamma inh: 1%

How did O=C(O)COn1c(-c2ccc(Cl)cc2)nc2ccc(Cl)cc21 do in these assays?
Gal4-VP16 FLuc: 0%; TRPV1 agonist: -6; uPA generation: 0%; TRPV1 potentiator: 3; RORgamma inh: 1%

How did CN(C)c1ccc(CNC(=O)C2(C)C=CCN2C(=O)c2ccccc2)cc1 (stereo not drawn) do in these assays?
Gal4-VP16 FLuc: -9%; RORgamma inh: 1%

How did O=C(Nc1ccc(NC(=O)c2cccnc2Cl)cc1)c1cccc(Cl)c1 do in these assays?
Gal4-VP16 FLuc: -15%; TRPV1 agonist: 11; uPA generation: -1%; TRPV1 potentiator: -4; RORgamma inh: -13%

Results for CC(=O)Nc1ccc(SCC(CC(C)C)N2CCN(C)CCC2=O)cc1 (stereo not drawn) ?
Gal4-VP16 FLuc: -2%; RORgamma inh: -17%

How did CC(=O)c1sc2nsc(SCCN3CCOCC3)c2c1N do in these assays?
Gal4-VP16 FLuc: -2%; TRPV1 agonist: 14; uPA generation: -4%; TRPV1 potentiator: -23; RORgamma inh: -4%
